For six molecules, potency estimated from few doses results are on record in PMC11062922 (Nature Chemical Biology, 2023).

Read-outs that look alike come from different tables or passages of the source.

The subject of assay [1] is AAK1. Also noted: species or system human, MV4-11 + K-562 + COLO205 + SK-N-BE2 + OVCAR-8. Conditions: read-out: apparent Kd, n = 1.
In assay [2] the test system is CLK1. Also noted: species or system human, MV4-11 + K-562 + COLO205 + SK-N-BE2 + OVCAR-8. Conditions: read-out: apparent Kd, compound concentrations: 100 nM and 1000 nM (sheet 'Samples'), n = 1.
The test system of assay [3] is CLK4. Also noted: species or system human, MV4-11 + K-562 + COLO205 + SK-N-BE2 + OVCAR-8. Conditions: read-out: apparent Kd, compound concentrations: 100 nM and 1000 nM (sheet 'Samples'), n = 1.
In assay [4] the test system is CSNK2A1;CSNK2A3. Also noted: species or system human, MV4-11 + K-562 + COLO205 + SK-N-BE2 + OVCAR-8. Conditions: read-out: apparent Kd, n = 1.
The test system of assay [5] is CSNK2A2. Set-up: species or system human, MV4-11 + K-562 + COLO205 + SK-N-BE2 + OVCAR-8. Conditions: read-out: apparent Kd, n = 1.
Assay [6] has as its system FLT3. Set-up: species or system human, MV4-11 + K-562 + COLO205 + SK-N-BE2 + OVCAR-8. The note with it: read-out: apparent Kd, compound concentrations: 100 nM and 1000 nM (sheet 'Samples'), n = 1.
Assay [7] deals with Q6ZSR9 (human, UniProt Q6ZSR9). Set-up: species or system MV4-11 + K-562 + COLO205 + SK-N-BE2 + OVCAR-8. Conditions: read-out: apparent Kd, n = 1.
The subject of assay [8] is BMP2K. Also noted: species or system human, MV4-11 + K-562 + COLO205 + SK-N-BE2 + OVCAR-8. The note with it: read-out: apparent Kd, n = 1.
The test system of assay [9] is GAK. Also noted: species or system human, MV4-11 + K-562 + COLO205 + SK-N-BE2 + OVCAR-8. Conditions: read-out: apparent Kd; compound concentrations: 100 nM and 1000 nM (sheet 'Samples'), CATDS: 2.8408815024035201E-2; n = 1.
Assay [10] deals with MELK. Set-up: species or system human, MV4-11 + K-562 + COLO205 + SK-N-BE2 + OVCAR-8. Conditions: read-out: apparent Kd, n = 1.
Assay [11] has as its system NUAK1. Set-up: species or system human, MV4-11 + K-562 + COLO205 + SK-N-BE2 + OVCAR-8. Conditions: read-out: apparent Kd, n = 1.
Assay [12] concerns PAK4. Also noted: species or system human, MV4-11 + K-562 + COLO205 + SK-N-BE2 + OVCAR-8. The note with it: read-out: apparent Kd, n = 1.
Assay [13] has as its system RET. Also noted: species or system human, MV4-11 + K-562 + COLO205 + SK-N-BE2 + OVCAR-8. Conditions: read-out: apparent Kd; compound concentrations:100 nM and 1000 nM (sheet 'Samples'); n = 1.
The subject of assay [14] is SIK2. Set-up: species or system human, MV4-11 + K-562 + COLO205 + SK-N-BE2 + OVCAR-8. The note with it: read-out: apparent Kd; compound concentrations:100 nM and 1000 nM (sheet 'Samples'); n = 1.
The test system of assay [15] is FLT4. Also noted: species or system human, MV4-11 + K-562 + COLO205 + SK-N-BE2 + OVCAR-8. Conditions: read-out: apparent Kd; compound concentrations: 100 nM and 1000 nM (sheet 'Samples'), CATDS: 1.8307563949858899E-2; n = 1.
In assay [16] the test system is GSK3A. Also noted: species or system human, MV4-11 + K-562 + COLO205 + SK-N-BE2 + OVCAR-8. Conditions: read-out: apparent Kd; compound concentrations: 100 nM and 1000 nM (sheet 'Samples'), CATDS: 2.1356053852556199E-2; n = 1.
Assay [17] has as its system GSK3B. Set-up: species or system human, MV4-11 + K-562 + COLO205 + SK-N-BE2 + OVCAR-8. The note with it: read-out: apparent Kd; compound concentrations: 100 nM and 1000 nM (sheet 'Samples'), CATDS: 3.2546275447974102E-2; n = 1.
Where [18] appears, read: compound concentrations:100 nM and 1000 nM (sheet 'Samples').

Sequence of Q6ZSR9 (Q6ZSR9 whole entry, looked up): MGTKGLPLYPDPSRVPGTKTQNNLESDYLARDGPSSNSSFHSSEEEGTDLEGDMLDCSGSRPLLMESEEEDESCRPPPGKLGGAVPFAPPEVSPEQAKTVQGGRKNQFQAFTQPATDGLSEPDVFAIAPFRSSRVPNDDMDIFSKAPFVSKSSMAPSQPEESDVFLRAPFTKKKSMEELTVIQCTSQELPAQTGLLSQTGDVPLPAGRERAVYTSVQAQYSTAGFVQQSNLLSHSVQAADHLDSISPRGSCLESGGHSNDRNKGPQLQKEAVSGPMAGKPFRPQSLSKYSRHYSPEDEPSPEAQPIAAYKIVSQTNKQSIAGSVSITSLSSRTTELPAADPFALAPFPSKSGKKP

On to `O=C1N=C(NCCCc2ccccc2)S/C1=C\c1ccc2ncccc2c1` [RO4493941-000], for which the potency estimated from few doses in [1] (compound concentrations: 100 nM and 1000 nM (sheet 'Samples'), CATDS: 6.7611203009870793E-2) was 1120 nM; in assay [2] (CATDS: 8.49411754848379E-2), 528 nM; in [3] (CATDS: 0.15877377246004401) it was 105 nM; in [4] (compound concentrations: 100 nM and 1000 nM (sheet 'Samples'), CATDS: 0.35522502931524602) it was 22 nM; in assay [5] (compound concentrations: 100 nM and 1000 nM (sheet 'Samples'), CATDS: 0.347313618598384), 22.8 nM; in assay [6] (CATDS: 7.0899563785954994E-2), 945 nM. Moreover, the potency estimated from few doses in [7] (compound concentrations: 100 nM and 1000 nM (sheet 'Samples'), CATDS: 7.1931032695021699E-2) was 898 nM.

For the molecule `O=C1N=C(NCc2c(Cl)cccc2Cl)S/C1=C\c1ccc2ncccc2c1` [RO4600445-000], the potency estimated from few doses in assay [1] (compound concentrations: 100 nM and 1000 nM (sheet 'Samples'), CATDS: 0.26661690920713499) is 1130 nM; in assay [3] (CATDS: 0.27673451036998298) it was 1050 nM; in [7] (compound concentrations: 100 nM and 1000 nM (sheet 'Samples'), CATDS: 0.220638600653874), 1680 nM.

Regarding `COc1ccc(-c2cc3c(N)ncnc3o2)cc1` [GW642138X], the potency estimated from few doses in assay [1] (compound concentrations: 100 nM and 1000 nM (sheet 'Samples'), CATDS: 9.3740609603759906E-2) is 2100 nM.

Consider `c1ccc(-c2n[nH]cc2Nc2ccnc3ccccc23)nc1` [GW694077X], for which the potency estimated from few doses is 22.9 nM in assay [1] (compound concentrations: 100 nM and 1000 nM (sheet 'Samples'), CATDS: 0.15981280907647699); 31.6 nM in assay [8] (compound concentrations: 100 nM and 1000 nM (sheet 'Samples'), CATDS: 0.12898106830803699); 116 nM in assay [2] (CATDS: 6.3259021647505201E-2); 948 nM in assay [3] (CATDS: 2.8276062957920199E-2); 870 nM in assay [4] (compound concentrations: 100 nM and 1000 nM (sheet 'Samples'), CATDS: 2.9027112719044901E-2); 1070 nM in assay [5] (compound concentrations: 100 nM and 1000 nM (sheet 'Samples'), CATDS: 2.7289326995804501E-2). In addition, the potency estimated from few doses in assay [9] was 933 nM; in [10] (compound concentrations: 100 nM and 1000 nM (sheet 'Samples'), CATDS: 2.6674495002574999E-2), 1150 nM; in assay [7] (compound concentrations: 100 nM and 1000 nM (sheet 'Samples'), CATDS: 0.16373298432482) it was 22.1 nM.

For the molecule `O=C(O)C(F)(F)F.O=c1[nH]ccc2nc(N[C@@H]3CCNC3)nc(Nc3cc(Cl)cc(Cl)c3)c12` [GSK2188764A], the potency estimated from few doses in [1] (setting [18]) is 114 nM; in assay [8] (setting [18]), 749 nM; in assay [4] (setting [18]), 239 nM; in assay [5] (setting [18]) it was 585 nM; in assay [10] (setting [18]), 765 nM; in assay [11] (setting [18]), 27.4 nM. Moreover, the potency estimated from few doses in assay [12] (setting [18]) is 11 nM; in [7] (setting [18]), 151 nM; in [13], 1350 nM; in assay [14], 1440 nM.

Consider `COc1cc(Nc2nccc(-c3cnn4ncccc34)n2)cc(OC)c1` [GW801372X], for which the potency estimated from few doses was 184 nM in assay [1] (compound concentrations: 100 nM and 1000 nM (sheet 'Samples'), CATDS: 3.8573145954119099E-2); 1820 nM in [8] (compound concentrations: 100 nM and 1000 nM (sheet 'Samples'), CATDS: 1.7916348880173499E-2); 18.2 nM in assay [2] (CATDS: 0.124159144382542); 26.6 nM in [3] (CATDS: 0.10081286200227101); 22.4 nM in [6] (CATDS: 0.110722345436643); 1650 nM in assay [15]. The potency estimated from few doses is 929 nM in [16]; 277 nM in [17]; 94.5 nM in assay [11] (compound concentrations: 100 nM and 1000 nM (sheet 'Samples'), CATDS: 5.2338687670537398E-2); 1120 nM in assay [12] (compound concentrations: 100 nM and 1000 nM (sheet 'Samples'), CATDS: 2.0251882597793001E-2); 173 nM in [7] (compound concentrations: 100 nM and 1000 nM (sheet 'Samples'), CATDS: 3.9611085380352497E-2).
